SMILES strings stand for the structures. Compounds without any hit were thinned out: in the full panel of roughly 83,000, 20% have a hit.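 Interpretation: 100, growth as untreated; towards 0, rising growth inhibition; 0, no net growth; 0 to -100, cell death. Compounds scoring below 10 were considered active.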 Unmarked numbers belong to inactive results. The source made the active and inactive calls.

One assay relates to NCI-H322M lung. The assay is described as follows: NCI-60 one-dose screen, 48 h (100 = growth as untreated, 0 = no growth, -100 = all killed). Conditions: 10 µM.
In the case of `O=C1CC[C@@H](C(=O)N[C@H]2CSSC[C@@H](C(=O)N/C=C/c3ccc(O)cc3)NC(=O)[C@H](Cc3ccccc3)NC(=O)[C@@H]3CCCN3C(=O)[C@@H]3CCCN3C2=O)N1`, the growth is 108%.
The same measure, in the same setting: in the case of `CCCCCc1cc[n+](CC(=O)c2ccc(Cl)cc2)cc1` it was 85.3%; in that of `CC(C)CCN(CCCNc1c2c(nc3cc(Cl)ccc13)CCCC2)CCC(C)C`, 75%; in that of `FC(F)(F)c1ccc(-c2ncc(-c3ccc(C(F)(F)F)cc3)c(NCc3cc(C(F)(F)F)cc(C(F)(F)F)c3)n2)cc1`, 90.9%.
On to `CC(=O)CS(C)(=O)=O`, for which the growth is 113%.
Consider `COc1ccc(-c2csc(-c3cc(Cl)cc(Cl)c3Cl)n2)cc1`, for which the growth is 98.6%.
`Cc1nnc2c3nnc(-c4ccc(Cl)cc4)n3c3ccccc3n12`: the growth is 86.4%.
On to `O=C(C=P(c1ccccc1)(c1ccccc1)c1ccccc1)c1ccc(Br)cc1`, for which the growth is 78.6%.
For `COc1cc(C2=Nc3c/c(=C\c4c(O)[nH]c5ccc(Cl)cc45)ccc3=N2)cc(OC)c1OC`, the growth was 57.2%.
Consider `NC(=O)c1ccc(Br)o1`, for which the growth was 104%.
For the molecule `C(=C\c1nc2ccccc2s1)/c1ccc(N2CCOCC2)s1`, the growth was 79.7%.
On the same count and under the same terms, the result for `COc1ccc(-c2nnc(N3CCN(C(=O)CN4CCN(c5ccc(Cl)cc5)CC4)CC3)nc2-c2ccc(OC)cc2)cc1` reads 92.7%.
Consider `Cc1ccc(C2C=C(c3ccc(Cl)cc3)N=C3SC=CN32)c(Br)c1` (configuration not stated), for which the growth was 85.5%.
In the case of `N#CCC1CCCC1`, the growth was 111%.
With `FC(F)(F)c1ccc(-c2cnc(Cl)nc2NC2CCCCCC2)cc1`, the growth was 71.1%.
For the molecule `Oc1ccccc1-c1nnc(Cn2c(Cc3cccc4ccccc34)nc3ccccc32)o1`, the growth was 84.4%.
Take `CCOC(=O)c1cc2c(n1Cc1cc(OC)cc(OC)c1)-c1oncc1CC2`: the growth was -1.31% (active).
On to `COc1ccc(-c2nnc(SC/C(=N\O)c3ccccc3)o2)cc1`, for which the growth was 113%.
In the case of `CCOCC[P+](c1ccccc1)(c1ccccc1)c1ccccc1`, the growth is 82%.
As for `CCN(CC)CC(O)CNc1ccnc2cc(Cl)c(Cl)cc12` (configuration not stated), the growth is 92.1%.
For the molecule `COc1cccc(C(=O)NNc2nc(N3CCN(C4CCCCC4)CC3)nc(N3CCN(C(c4ccccc4)c4ccccc4)CC3)n2)c1`, the growth was 74.5%.
Same read-out and setting: in the case of `COc1ccc(CCc2nc3cc(-c4c(C)noc4C)ccc3n2CCN2CCOCC2)cc1` it was 75.8%.
`Nc1ccc(C2=CC(c3ccc(Cl)cc3)N3C=CSC3=N2)cc1` (configuration not stated): the growth was -57.2% (active).
The same measure, in the same setting: in the case of `CN(C)Cc1cccs1` it was 101%.

In a further assay the test system is HOP-62 NSCLC. Described as above. Conditions: 10 µM.
As to `COc1ccc(-n2nnc3c(sc4ccccc43)c2=O)cc1`, the growth is -8.23% (active).
On the same count and under the same terms, in the case of `COc1ccc(Cn2cc3c(c2-c2cc(OC)c(OC)c(OC)c2)CCc2cnoc2-3)cc1[N+](=O)[O-]` it was 56.6%; in that of `Nc1ncc(-c2ccc(C(F)(F)F)cc2)c(NC2CCCCCC2)n1`, 57.7%.
As to `CC(C)(C)CC(C)(C)c1ccc(O)c(Cc2ccc(Cl)cc2Cl)c1`, the growth is -88.4% (active).
For `CC(=O)Nc1ccc2c(c1)C(N1CC3CCC(CC3)C1)c1ccccc1-2` (configuration not stated), the growth was 96.5%.
Take `COc1cccc2c1C(=O)c1c(O)c3c(c(O)c1C2=O)C[C@@](O)(C(=O)COC(=O)c1cccnc1)C[C@@H]3OC1CC(N)C(O)C(C)O1` (some centres not stated): the growth was -7.51% (active).
As for `O=C(CCl)N1c2ccccc2Sc2ccc3ccccc3c21`, the growth was -77.8% (active).
Regarding `CCOc1nc(-c2ccccc2)cc2c(O)c(C(=O)NC(C)C)[nH]c(=O)c12`, the growth is 99.7%.
With `CN1/C(=C\C(I)C(I)C2=[N+](C)c3ccccc3C2(C)C)C(C)(C)c2ccccc21` (configuration not stated), the growth is 5.15% (active).
Consider `COc1ccc(-c2csc(NC(=O)CO[N+](=O)[O-])n2)cc1`, for which the growth is 101%.
On to `CCCCc1ccc(NC(=O)N(CCCl)N=O)cc1`, for which the growth was 90.8%.
Same read-out and setting: in the case of `CCCCOCCOCCOCc1cc2c(cc1Br)OCO2` it was 92.7%; in that of `Nc1nc2c(ncn2C2OC3COP(=O)(O)OC4C(COP(=O)(O)OC2C3O)OC(n2cnc3c(N)ncnc32)C4O)c(=O)[nH]1` (configuration not stated), 94%; in that of `O=[N+]([O-])c1ccc(-c2nc(-c3ccccc3)c(-c3ccccc3)n2-c2ccccc2)cc1`, 38.2%.
With `O=C1CC[C@@H](C(=O)N[C@H]2CSSC[C@@H](C(=O)N/C=C/c3ccc(O)cc3)NC(=O)[C@H](Cc3ccccc3)NC(=O)[C@@H]3CCCN3C(=O)[C@@H]3CCCN3C2=O)N1`, the growth is 78.2%.
`CCCCCc1cc[n+](CC(=O)c2ccc(Cl)cc2)cc1`: the growth is 92.7%.
Turning to `CC(C)CCN(CCCNc1c2c(nc3cc(Cl)ccc13)CCCC2)CCC(C)C`, the growth is 77.9%.
For the molecule `FC(F)(F)c1ccc(-c2ncc(-c3ccc(C(F)(F)F)cc3)c(NCc3cc(C(F)(F)F)cc(C(F)(F)F)c3)n2)cc1`, the growth was 62.6%.
In the case of `CC(=O)CS(C)(=O)=O`, the growth was 106%.
Same read-out and setting: in the case of `COc1ccc(-c2csc(-c3cc(Cl)cc(Cl)c3Cl)n2)cc1` it was 91.1%; in that of `Cc1nnc2c3nnc(-c4ccc(Cl)cc4)n3c3ccccc3n12`, 93.4%; in that of `O=C(C=P(c1ccccc1)(c1ccccc1)c1ccccc1)c1ccc(Br)cc1`, 125%.
Regarding `COc1cc(C2=Nc3c/c(=C\c4c(O)[nH]c5ccc(Cl)cc45)ccc3=N2)cc(OC)c1OC`, the growth is -82% (active).
Same read-out and setting: the result for `NC(=O)c1ccc(Br)o1` reads 91.7%; that for `C(=C\c1nc2ccccc2s1)/c1ccc(N2CCOCC2)s1`, 118%.
Take `COc1ccc(-c2nnc(N3CCN(C(=O)CN4CCN(c5ccc(Cl)cc5)CC4)CC3)nc2-c2ccc(OC)cc2)cc1`: the growth is 88.4%.
Consider `Cc1ccc(C2C=C(c3ccc(Cl)cc3)N=C3SC=CN32)c(Br)c1` (configuration not stated), for which the growth was 96.5%.
For `N#CCC1CCCC1`, the growth was 92.7%.
For `FC(F)(F)c1ccc(-c2cnc(Cl)nc2NC2CCCCCC2)cc1`, the growth was 33.4%.
`Oc1ccccc1-c1nnc(Cn2c(Cc3cccc4ccccc34)nc3ccccc32)o1`: the growth is 87.6%.
Turning to `CCOC(=O)c1cc2c(n1Cc1cc(OC)cc(OC)c1)-c1oncc1CC2`, the growth was 58%.
For the molecule `COc1ccc(-c2nnc(SC/C(=N\O)c3ccccc3)o2)cc1`, the growth was 97.7%.
For the molecule `CCOCC[P+](c1ccccc1)(c1ccccc1)c1ccccc1`, the growth was 50.3%.
Take `CCN(CC)CC(O)CNc1ccnc2cc(Cl)c(Cl)cc12` (configuration not stated): the growth is 88.9%.
As for `COc1cccc(C(=O)NNc2nc(N3CCN(C4CCCCC4)CC3)nc(N3CCN(C(c4ccccc4)c4ccccc4)CC3)n2)c1`, the growth is 45.2%.
Regarding `COc1ccc(CCc2nc3cc(-c4c(C)noc4C)ccc3n2CCN2CCOCC2)cc1`, the growth is 40.2%.
The same measure, in the same setting: the result for `Nc1ccc(C2=CC(c3ccc(Cl)cc3)N3C=CSC3=N2)cc1` (configuration not stated) reads -63.8% (active); that for `CN(C)Cc1cccs1`, 69.1%.

For the origin of these results see PubChem BioAssay (NCI).
